The target of the first assay is NKX2-5 (Homo sapiens, UniProt P52952 125-210, R139K). The assay can be described thus: PBM; 200 nM protein, PBS. The note with it: dsDNA, one strand shown.
NKX2-5 (Homo sapiens, UniProt P52952 125-210), sequence (P52952 125-210): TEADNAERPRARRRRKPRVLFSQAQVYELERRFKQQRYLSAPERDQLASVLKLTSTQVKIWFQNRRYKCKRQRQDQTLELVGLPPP
NKX2-5 (Homo sapiens, UniProt P52952 125-210, R139K), sequence (P52952 125-210 R139K): as the sequence (P52952 125-210) above, with R15K counted along it
Turning to ATCCTTAG, the binding signal is 10.5 upbm affinity estimate (log intensity, higher = more binding, comparable within an allelic series).
As to CAAGTGCC, the binding signal was 12.3 upbm affinity estimate (log intensity, higher = more binding, comparable within an allelic series).
For GGCTCTTA, the binding signal is 11.7 upbm affinity estimate (log intensity, higher = more binding, comparable within an allelic series).
Turning to ACGGTCCA, the binding signal was 8.85 upbm affinity estimate (log intensity, higher = more binding, comparable within an allelic series).
Still for that read-out and setting: the result for ACCGCGGG reads 8.49 upbm affinity estimate (log intensity, higher = more binding, comparable within an allelic series).
In the case of CCACTAGA, the binding signal is 11.3 upbm affinity estimate (log intensity, higher = more binding, comparable within an allelic series).
Turning to GATGAGTA, the binding signal was 11 upbm affinity estimate (log intensity, higher = more binding, comparable within an allelic series).
Take ACCATGGT: the binding signal was 9.14 upbm affinity estimate (log intensity, higher = more binding, comparable within an allelic series).
For CCCTAAGA, the binding signal was 10.8 upbm affinity estimate (log intensity, higher = more binding, comparable within an allelic series).
On to CCGGAGAC, for which the binding signal is 8.74 upbm affinity estimate (log intensity, higher = more binding, comparable within an allelic series).
In the case of ACCGCGGC, the binding signal is 8.83 upbm affinity estimate (log intensity, higher = more binding, comparable within an allelic series).
ACCAAACC: the binding signal was 8.82 upbm affinity estimate (log intensity, higher = more binding, comparable within an allelic series).
Turning to CCCTGGGC, the binding signal is 8.86 upbm affinity estimate (log intensity, higher = more binding, comparable within an allelic series).
Turning to GCCCTCTA, the binding signal was 10.4 upbm affinity estimate (log intensity, higher = more binding, comparable within an allelic series).
As for CCGTCCCG, the binding signal is 8.71 upbm affinity estimate (log intensity, higher = more binding, comparable within an allelic series).
Take CCCGAGGC: the binding signal was 9.04 upbm affinity estimate (log intensity, higher = more binding, comparable within an allelic series).
As for CACAAGAG, the binding signal was 11.1 upbm affinity estimate (log intensity, higher = more binding, comparable within an allelic series).
As to CCCCAACG, the binding signal is 8.6 upbm affinity estimate (log intensity, higher = more binding, comparable within an allelic series).
On to CCTCTCGA, for which the binding signal was 11.2 upbm affinity estimate (log intensity, higher = more binding, comparable within an allelic series).
Turning to TCTGCAGA, the binding signal was 9.09 upbm affinity estimate (log intensity, higher = more binding, comparable within an allelic series).
Consider CCCGTCAG, for which the binding signal is 9.01 upbm affinity estimate (log intensity, higher = more binding, comparable within an allelic series).
On to ACGTCCCG, for which the binding signal was 8.76 upbm affinity estimate (log intensity, higher = more binding, comparable within an allelic series).
Consider TATGAAGA, for which the binding signal is 10.8 upbm affinity estimate (log intensity, higher = more binding, comparable within an allelic series).
Regarding CCCTTGAC, the binding signal was 11.1 upbm affinity estimate (log intensity, higher = more binding, comparable within an allelic series).
Consider ACCGGAGC, for which the binding signal was 8.8 upbm affinity estimate (log intensity, higher = more binding, comparable within an allelic series).
As to CGCCAGGA, the binding signal is 8.64 upbm affinity estimate (log intensity, higher = more binding, comparable within an allelic series).
As for AAGTGAGT, the binding signal is 11.4 upbm affinity estimate (log intensity, higher = more binding, comparable within an allelic series).
AAGTAGGG: the binding signal was 10.9 upbm affinity estimate (log intensity, higher = more binding, comparable within an allelic series).
Turning to AGGCGAGC, the binding signal is 9.02 upbm affinity estimate (log intensity, higher = more binding, comparable within an allelic series).
Still for that read-out and setting: the result for CCTGGGCA reads 8.92 upbm affinity estimate (log intensity, higher = more binding, comparable within an allelic series); that for CACTACAC, 10.6 upbm affinity estimate (log intensity, higher = more binding, comparable within an allelic series).
As for GCAGACCA, the binding signal was 9.14 upbm affinity estimate (log intensity, higher = more binding, comparable within an allelic series).
The same measure, in the same setting: the figure for CTCATAAG is 10.8 upbm affinity estimate (log intensity, higher = more binding, comparable within an allelic series); for CGACACTC it is 10.6 upbm affinity estimate (log intensity, higher = more binding, comparable within an allelic series); for ACTAGTAC it is 10.7 upbm affinity estimate (log intensity, higher = more binding, comparable within an allelic series).
With ACAGCGCC, the binding signal was 8.89 upbm affinity estimate (log intensity, higher = more binding, comparable within an allelic series).
On the same count and under the same terms, the result for ACTTATCG reads 11.2 upbm affinity estimate (log intensity, higher = more binding, comparable within an allelic series); that for AGTGCCTA, 11.2 upbm affinity estimate (log intensity, higher = more binding, comparable within an allelic series); that for AGTACTCG, 11.5 upbm affinity estimate (log intensity, higher = more binding, comparable within an allelic series).
Consider CACAGCCC, for which the binding signal is 9.06 upbm affinity estimate (log intensity, higher = more binding, comparable within an allelic series).

Another assay concerns the target NKX2-5 (Homo sapiens, UniProt P52952 125-210). The assay can be described thus: PBM; 200 nM protein, PBS. The note with it: dsDNA, one strand shown.
Regarding ATCCTTAG, the binding signal was 10.5 upbm affinity estimate (log intensity, higher = more binding, comparable within an allelic series).
As to GGCTCTTA, the binding signal is 11.6 upbm affinity estimate (log intensity, higher = more binding, comparable within an allelic series).
ACGGTCCA: the binding signal is 8.85 upbm affinity estimate (log intensity, higher = more binding, comparable within an allelic series).
Consider ACCGCGGG, for which the binding signal is 8.44 upbm affinity estimate (log intensity, higher = more binding, comparable within an allelic series).
Take CCACTAGA: the binding signal is 11.2 upbm affinity estimate (log intensity, higher = more binding, comparable within an allelic series).
The same measure, in the same setting: the figure for GATGAGTA is 10.9 upbm affinity estimate (log intensity, higher = more binding, comparable within an allelic series); for ACCATGGT it is 9.06 upbm affinity estimate (log intensity, higher = more binding, comparable within an allelic series); for CCCTAAGA it is 10.8 upbm affinity estimate (log intensity, higher = more binding, comparable within an allelic series).
For CCGGAGAC, the binding signal is 8.76 upbm affinity estimate (log intensity, higher = more binding, comparable within an allelic series).
On to ACCGCGGC, for which the binding signal was 8.84 upbm affinity estimate (log intensity, higher = more binding, comparable within an allelic series).
Same read-out and setting: the result for ACCAAACC reads 8.9 upbm affinity estimate (log intensity, higher = more binding, comparable within an allelic series); that for CCCTGGGC, 8.96 upbm affinity estimate (log intensity, higher = more binding, comparable within an allelic series); that for GCCCTCTA, 10.5 upbm affinity estimate (log intensity, higher = more binding, comparable within an allelic series).
In the case of CCGTCCCG, the binding signal is 8.66 upbm affinity estimate (log intensity, higher = more binding, comparable within an allelic series).
For CCCGAGGC, the binding signal is 9.06 upbm affinity estimate (log intensity, higher = more binding, comparable within an allelic series).
CACAAGAG: the binding signal is 11 upbm affinity estimate (log intensity, higher = more binding, comparable within an allelic series).
On to CCCCAACG, for which the binding signal was 8.67 upbm affinity estimate (log intensity, higher = more binding, comparable within an allelic series).
For CCTCTCGA, the binding signal is 11.3 upbm affinity estimate (log intensity, higher = more binding, comparable within an allelic series).
Same read-out and setting: the result for TCTGCAGA reads 9.04 upbm affinity estimate (log intensity, higher = more binding, comparable within an allelic series); that for CCCGTCAG, 9.04 upbm affinity estimate (log intensity, higher = more binding, comparable within an allelic series).
As to ACGTCCCG, the binding signal is 8.79 upbm affinity estimate (log intensity, higher = more binding, comparable within an allelic series).
As for TATGAAGA, the binding signal is 10.7 upbm affinity estimate (log intensity, higher = more binding, comparable within an allelic series).
Take CCCTTGAC: the binding signal is 11.1 upbm affinity estimate (log intensity, higher = more binding, comparable within an allelic series).
As for ACCGGAGC, the binding signal is 8.81 upbm affinity estimate (log intensity, higher = more binding, comparable within an allelic series).
Regarding CGCCAGGA, the binding signal is 8.64 upbm affinity estimate (log intensity, higher = more binding, comparable within an allelic series).
With AAGTGAGT, the binding signal is 11.4 upbm affinity estimate (log intensity, higher = more binding, comparable within an allelic series).
Same read-out and setting: the result for AAGTAGGG reads 10.9 upbm affinity estimate (log intensity, higher = more binding, comparable within an allelic series); that for AGGCGAGC, 8.95 upbm affinity estimate (log intensity, higher = more binding, comparable within an allelic series).
For the sequence CCTGGGCA, the binding signal was 9.12 upbm affinity estimate (log intensity, higher = more binding, comparable within an allelic series).
Regarding CACTACAC, the binding signal was 10.7 upbm affinity estimate (log intensity, higher = more binding, comparable within an allelic series).
As to GCAGACCA, the binding signal is 9.12 upbm affinity estimate (log intensity, higher = more binding, comparable within an allelic series).
Regarding CTCATAAG, the binding signal was 10.9 upbm affinity estimate (log intensity, higher = more binding, comparable within an allelic series).
Still for that read-out and setting: the result for CGACACTC reads 10.5 upbm affinity estimate (log intensity, higher = more binding, comparable within an allelic series); that for ACTAGTAC, 10.7 upbm affinity estimate (log intensity, higher = more binding, comparable within an allelic series).
Consider ACAGCGCC, for which the binding signal was 8.85 upbm affinity estimate (log intensity, higher = more binding, comparable within an allelic series).
With ACTTATCG, the binding signal is 11.2 upbm affinity estimate (log intensity, higher = more binding, comparable within an allelic series).
For the sequence AGTGCCTA, the binding signal is 11.1 upbm affinity estimate (log intensity, higher = more binding, comparable within an allelic series).
For AGTACTCG, the binding signal is 11.3 upbm affinity estimate (log intensity, higher = more binding, comparable within an allelic series).
For the sequence CACAGCCC, the binding signal is 9.02 upbm affinity estimate (log intensity, higher = more binding, comparable within an allelic series).
